Measured values reported in paper doi:10.1101/2025.02.07.636106.

Each substance was assayed against Histone deacetylase 2 (UniProt Q92769) (assay: cross-link between two proteins; affinity purification or IP with mass spectrometry; cross-linking mass spectrometry).
Sequence of Histone deacetylase 2 (Q92769 whole entry): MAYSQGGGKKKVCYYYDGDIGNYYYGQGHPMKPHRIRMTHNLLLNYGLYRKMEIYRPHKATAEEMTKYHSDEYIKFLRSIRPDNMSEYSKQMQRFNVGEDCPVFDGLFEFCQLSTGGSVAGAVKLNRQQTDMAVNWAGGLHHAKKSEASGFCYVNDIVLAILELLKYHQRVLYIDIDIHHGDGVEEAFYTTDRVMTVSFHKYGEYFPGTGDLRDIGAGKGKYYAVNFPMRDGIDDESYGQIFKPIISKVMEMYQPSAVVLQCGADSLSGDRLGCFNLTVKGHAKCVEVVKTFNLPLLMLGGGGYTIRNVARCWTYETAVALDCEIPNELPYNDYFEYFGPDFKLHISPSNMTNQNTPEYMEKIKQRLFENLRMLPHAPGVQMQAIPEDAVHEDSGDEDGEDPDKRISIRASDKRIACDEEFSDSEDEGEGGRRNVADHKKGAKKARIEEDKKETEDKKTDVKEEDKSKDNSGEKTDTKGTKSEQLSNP
With Histone-binding protein RBBP7, Q16576 the “listed as a hit” value was “yes”.
In the case of “Methyl-CpG-binding domain protein 3, O95983”, the “listed as a hit” value is reported as “yes”.
With “Transcriptional repressor p66-beta, Q8WXI9” the “listed as a hit” value was “yes”.
With “ATP-dependent chromatin remodeler CHD4, Q14839” the “listed as a hit” value was “yes”.
